Screening data as filed in PubChem BioAssay.
LASV entry inh: inhibitors of Lassa virus binding or cell entry | Lassa virus pseudotype entry inhibition, cell reporter | Potency, µM (highest dose often 37.9 µM), usual class: inhibitors | 300,000 tested, 1.2% active; calls by dose curve; tested in HEK293 cells; further: nearly all actives have a fitted effect of over 50% in size
Marburg entry inh: inhibitors of Marburg virus binding or cell entry; AID 540276; Marburg virus pseudotyped entry inhibition, cell reporter; 300,000 tested, 1.8% active; Potency, µM (series often up to 37.8 µM), usual class: inhibitors; calls by dose curve; tested in HEK293 cells
HCMV inh: human cytomegalovirus inhibition | 410,000 tested, 4.5% active | HFF cells, HCMV-luciferase reporter, 72 h; stronger effect = lower value | activity change, negative = inhibition, % at 57.5 µM; in the data active means activity change below about -60%; inconclusive means no clear call, values can overlap the other calls; inactive means above about -39%
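Steps: HFFs plated, 16 h 37C; compounds added; HCMV-luciferase added to MOI 1 PFU/cell; 72 h 37C; OneGlo reagent, 5 min room temperature; luminescence read, normalized to controls.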
FMDV inh: blocks foot and mouth disease virus | FMDV antiviral cell-based qHTS | Potency, µM (top dose mostly 57.9 µM), usual class: inhibitors | 410,000 tested, 1.2% active; calls by dose curve; tested in HEK293T cells; further: read-out not given here; nearly all actives have a fitted effect of over 45% in size
HCV inh: HCV inhibition. Huh7.5.1 HCVcc-Cre infection, luciferase reporter, 44 h. AID 651820. 340,000 tested, 3.4% active. Potency, µM (highest dose often 41.8 µM), usual class: inhibitors; active means well fitted inhibition curve with a large enough effect; inconclusive means small, poorly fitted or top-dose-only effect, or another doubt; inactive means no such curve, though single readings can be large or run the other way
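1,000 cells/well; 4 h culture; + compound; + HCVcc-Cre (~0.5 moi); 44 h; luciferase substrate, RT 15 min; read 15 sec.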
Numbers stand for hits; n = inactive; u = inconclusive; x = no result given. A selection: hits, their analogues and other compounds. The true share with any hit is near 7.9%.

SMILES | LASV entry inh | Marburg entry inh | HCMV inh | FMDV inh | HCV inh
CCc1ccc(Oc2c(C(F)(F)F)oc3c(CN4CCCC(C)C4)c(O)ccc3c2=O)cc1 (stereo not given) | n | n | n | n | x
CN(Cc1cccc(C(F)(F)F)c1)C(=O)[C@H]1O[C@@H](n2ccc(N)nc2=O)[C@H](O)[C@@H]1O | x | x | n | n | x
COc1ccc(NC(=O)c2c(NCc3ccc(C)o3)sc3c2CCCCC3)c(OC)c1 | u | x | n | n | x
C=CC[C@@H]1C=CC(O/N=C/C[C@@H]2C=C[C@H](OC(C)=O)[C@@H](COC(C)=O)O2)[C@@H](CO)O1 (stereo not given in full) | x | n | x | x | x
O=C(Cn1c(=O)c2sccc2n(Cc2ccc([N+](=O)[O-])cc2)c1=O)NCCc1ccccc1 | u | u | -72.8 | u | u
CCOCCCNC(=O)c1cc(Sc2ccc(F)cc2)nc2ccccc12 | u | u | -62 | n | n
Cc1nc(N2CCOCC2)c2c(C(=O)N(C)c3ccccc3)c(C)oc2n1 | n | x | n | n | x
COc1ccccc1N1C(=O)C2CCC(c3ccccc3)CC2C1=O (stereo not given) | u | n | n | 22µM | n
CC1=C(C(=O)N2CCOCC2)CC(CC(=O)NCC2CCCCC2)C(=O)N1Cc1ccccc1 (stereo not given) | x | x | n | n | x
COC(=O)c1ccc(N2CCCCC2)c(NS(=O)(=O)c2ccc(C)cc2)c1 | n | u | n | x | 13µM
COc1cc(OC)cc(C(=O)NCC(=O)OCC(=O)Nc2ccc(C)c(S(=O)(=O)N3CCOCC3)c2)c1 | n | n | n | n | n
CC(C)[C@@]1(NC(=O)[C@@H]2C[C@@H]3c4cccc5[nH]cc(c45)C[C@H]3N(C)C2)O[C@@]2(O)C3CCCN3C(=O)[C@H](Cc3ccccc3)N2C1=O (stereo not given in full) | n | 5.62µM | x | x | x
CC(=O)c1c(N2CCCC2)[nH]c(-c2ccccc2)nc1=S | n | n | n | n | 22µM
COc1ccc(Cl)c(-c2cc(C(=O)Nc3ccccc3)[nH]n2)c1 | x | x | n | n | x
COC(=O)c1ccccc1Sc1ncnc2onc(C)c12 | n | u | n | 28.2µM | u
Cc1cc2ccccc2c(=O)n1CC(=O)N(C)c1ccc(F)cc1 | n | n | -103 | n | n
NS(=O)(=O)c1ccc(CCNC(=O)c2ccccc2Cc2ccccc2)cc1 | x | x | -61 | n | n
O=C(Nc1nc2c(ccc3ccccc32)s1)c1ccco1 | u | 14.6µM | n | n | 25.1µM
CCN1/C(=C(\O)c2ccccc2)C(=O)c2ccccc2S1(=O)=O | n | u | -88 | n | n
Cc1ccc(C(=O)c2cn(Cc3ccccc3F)c3cc4c(cc3c2=O)OCO4)cc1 | n | n | n | n | x
COc1cc(CN2CC(=O)N(c3ccc(C)c(Cl)c3)C2=S)cc(OC)c1OC | n | n | n | n | n
Cc1ccc(C)c(NS(=O)(=O)c2ccc(-c3cnc(C4CC4)o3)cc2)c1 | x | x | -82.1 | n | u
Cc1cc(C)cc(NC(=O)c2ccc([N+](=O)[O-])o2)c1 | u | u | n | n | u
CCc1ccc(NC(=O)C2CCCN(S(=O)(=O)c3ccc(F)cc3)C2)cc1 (stereo not given) | u | n | n | u | x
COc1cccc(NC(=O)C2(C)CCN2Cc2ccc(OC)c3ccccc23)c1 (stereo not given) | x | x | n | n | x
SMILES | LASV entry inh | Marburg entry inh | HCMV inh | FMDV inh | HCV inh
O=S(=O)(c1ccccc1)N(C[C@@H](O)CN1CCCCC1)c1ccccc1 | x | n | x | x | x
CC(C)[C@H]1COCCS(=O)(=O)N1Cc1ccccc1-c1cccc(Cl)c1 | x | u | n | u | u
C=C[C@@H]1c2cc(C)ccc2N(S(=O)(=O)c2ccc(C)cc2)[C@H](c2ccc(OC(C)=O)cc2)C1(C#N)C#N | x | x | -97.4 | n | 8.91µM
CCOC(=O)CS(=O)(=O)c1nc(-c2ccc(F)cc2)cc(C(F)(F)F)n1 | u | u | x | u | 10µM
O=c1c(Cl)c(Cl)cnn1Cc1ccc(F)cc1 | 21µM | u | -99 | 40µM | 8.9µM
COc1cc(C(C)=O)ccc1OCC(=O)NCCCn1nc(C)cc1C | u | n | n | n | n
O=C(Nc1ncccn1)c1cc([N+](=O)[O-])cc([N+](=O)[O-])c1 | n | n | n | n | n
CC(=O)Nc1ccccc1-c1nc(CNC(=O)c2ccc(C)cc2)c(C)o1 | x | x | x | n | x
OCCNCCCCSc1ccc(Cl)cc1 | x | x | n | n | 10µM
COc1ccc(OC)c(C(C(=O)NC2CCCCC2)N(C(=O)c2snc(C(N)=O)c2N)c2ccccc2OC)c1 (stereo not given) | u | u | -60.7 | n | n
CC1(C(=O)NS(=O)(=O)c2ccccc2)CCN1C(=O)Cc1cc(F)ccc1F (stereo not given) | x | x | n | n | x
O=C(Cn1c(=O)c2sccc2n(Cc2cccc([N+](=O)[O-])c2)c1=O)NCCc1ccccc1 | n | u | n | n | u
COC(=O)CNC(=O)c1ccc(C)s1 | n | n | -101.8 | n | n
CCOC(=O)c1sc2ccc(S(=O)(=O)N3CCOCC3)cc2c1N | n | n | -62 | u | n
Cc1cccc2c1N[C@H](C)C[C@@H]2C | x | n | x | x | x
